Results from PubChem BioAssay (EPA / NIEHS).
Calls of active or inactive are those of the source. How the source made its calls: active means hit-call score of the fitted dose curve at least 0.9, where 1 is the maximum; inactive means score below 0.9.

Key:
Details in all cases: mRNA level, 48 h; actives raise or lower the signal
[1] = read-out: Fatty acid synthase (Homo sapiens) (UniProt P49327); assay: LTEA_HepaRG_FASN: Life Technologies and Expression Analysis (LTEA) Assay for Fatty Acid Synthase (FASN) using HepaRG (AID 2283448)
Method in brief: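 HepaRG, 48 h exposure, 8-pt half-log series top 100 uM, 0.5% DMSO vehicle, duplicates. Readout: FASN transcript by Fluidigm qRT-PCR; housekeeping-normalized; bidirectional curve fit vs DMSO baseline.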

[2] = read-out: Cyclin D2 (CCND2), CCND2 (gene 894); assay: LTEA_HepaRG_CCND2: Life Technologies and Expression Analysis (LTEA) Assay for Cyclin D2 (CCND2) using HepaRG (AID 2283449)
Method in brief: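 CCND2 transcript levels, quantified by qRT-PCR and normalised to three housekeeping genes, were fitted bidirectionally against 0.5% DMSO. HepaRG cultures were dosed 48 h in duplicate with an 8-point half-log series up to 100 uM.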

[3] = read-out: Cyclin Dependent Kinase Inhibitor 1A (CDKN1A), CDKN1A (gene 1026); assay: LTEA_HepaRG_CDKN1A: Life Technologies and Expression Analysis (LTEA) Assay for Cyclin Dependent Kinase Inhibitor 1A (CDKN1A) using HepaRG (AID 2283450)
Method in brief: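 Differentiated HepaRG cells in serum-free induction medium, exposed 48 h in duplicate to eight half-log concentrations up to 100 uM in 0.5% DMSO. mRNA measured by TaqMan qRT-PCR, normalized to ACTB, GAPDH, POLR2A; bidirectional fit versus DMSO.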

[4] = read-out: Cyclin D1 (CCND1), CCND1 (gene 595); assay: LTEA_HepaRG_CCND1: Life Technologies and Expression Analysis (LTEA) Assay for Cyclin D1 (CCND1) using HepaRG (AID 2283451);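 on AC50: TaqMan qRT-PCR transcript level normalised to ACTB GAPDH and POLR2A housekeeping genes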
Method in brief: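 Differentiated HepaRG cells exposed 48 h in serum-free induction medium to eight half-log concentrations from 100 uM top, 0.5% DMSO, duplicates. CCND1 mRNA measured by Fluidigm TaqMan qRT-PCR, normalised to ACTB, GAPDH, POLR2A; bidirectional fit.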

[5] = read-out: flavin-containing dimethylaniline monooxygenases 3 (FMO3), FMO3 (gene 2328); assay: LTEA_HepaRG_FMO3: Life Technologies and Expression Analysis (LTEA) Assay for flavin-containing dimethylaniline monooxygenases 3 (FMO3) using HepaRG (AID 2283453)
Method in brief: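 Eight-point concentration-response in serum-free HepaRG cultures (top 100 uM, 0.5% DMSO, 48 h). Read-out: FMO3 mRNA level normalized to three endogenous control genes, fitted bidirectionally versus vehicle.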

[6] = read-out: Cytochrome P450 (CYP1A1), CYP1A1 (gene 1543); assay: LTEA_HepaRG_CYP1A1: Life Technologies and Expression Analysis (LTEA) Assay for Cytochrome P450 (CYP1A1) using HepaRG (AID 2283454)
Method in brief: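 Differentiated human HepaRG cells, after 48 h plating, exposed in duplicate for 48 h in serum-free induction medium to 8 half-log concentrations up to 100 uM in 0.5% DMSO. CYP1A1 mRNA by qRT-PCR, normalized to ACTB/GAPDH/POLR2A; bidirectional fit versus DMSO.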

[7] = read-out: CFLAR gene, CFLAR (gene 8837); assay: LTEA_HepaRG_CFLAR: Life Technologies and Expression Analysis (LTEA) Assay for CFLAR gene using HepaRG (AID 2283455)
Method in brief: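 Transcript level by qRT-PCR (normalized to ACTB, GAPDH and POLR2A) after 48 h chemical exposure of HepaRG cells, top concentration 100 uM with half-log steps, 0.5% DMSO vehicle, duplicates; fitted bidirectionally against DMSO baseline.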

[8] = read-out: Forkhead box O1 (FOXO1), FOXO1 (gene 2308); assay: LTEA_HepaRG_FOXO1: Life Technologies and Expression Analysis (LTEA) Assay for Forkhead box O1 (FOXO1) using HepaRG (AID 2283456)
Method in brief: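 FOXO1 transcript quantified by qRT-PCR after 48 h chemical exposure (top 100 uM, half-log steps, 0.5% DMSO) of HepaRG cells, housekeeping-normalized (ACTB/GAPDH/POLR2A). Changes fitted in both directions relative to vehicle.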

[9] = read-out: growth arrest and DNA damage 45 (GADD45A), GADD45A (gene 1647); assay: LTEA_HepaRG_GADD45A: Life Technologies and Expression Analysis (LTEA) Assay for growth arrest and DNA damage 45 (GADD45A) using HepaRG (AID 2283458)
Method in brief: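 HepaRG, 48 h exposure, 8 conc. (top 100 uM, half-log steps), 0.5% DMSO vehicle, duplicates. Read-out: qRT-PCR mRNA level, housekeeping-normalized (ACTB/GAPDH/POLR2A). Curves fit bidirectionally vs DMSO baseline.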

[10] = read-out: Forkhead box O3 (FOXO3), FOXO3 (gene 2309); assay: LTEA_HepaRG_FOXO3: Life Technologies and Expression Analysis (LTEA) Assay for Forkhead box O3 (FOXO3) using HepaRG (AID 2283459)
Method in brief: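 FOXO3 transcript measured by qRT-PCR (normalized to ACTB, GAPDH, POLR2A) after 48 h exposure of HepaRG cells in serum-free induction medium. Duplicates, eight half-log concentrations up to 100 uM, 0.5% DMSO; gain or loss fitted against DMSO.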

[11] = read-out: ABC Transporter (ABCB1), ABCB1 (gene 5243); assay: LTEA_HepaRG_ABCB1: Life Technologies and Expression Analysis (LTEA) Assay for ABC Transporter (ABCB1) using HepaRG (AID 2283460)
Method in brief: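 ABCB1 transcript level measured by TaqMan qRT-PCR against three housekeeping genes after 48 h chemical exposure of differentiated HepaRG cells. Top concentration 100 uM, half-log steps, eight points, 0.5% DMSO vehicle; bidirectional fit relative to DMSO.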

[12] = read-out: growth arrest and DNA damage 45 (GADD45B), GADD45B (gene 4616); assay: LTEA_HepaRG_GADD45B: Life Technologies and Expression Analysis (LTEA) Assay for growth arrest and DNA damage 45 (GADD45B) using HepaRG (AID 2283461)
Method in brief: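 Differentiated human HepaRG cells in serum-free induction medium exposed 48 h in duplicate to eight concentrations, top 100 uM, half-log steps, 0.5% DMSO. GADD45B mRNA by TaqMan qRT-PCR, normalized to ACTB, GAPDH, POLR2A; bidirectional fit versus DMSO.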

[13] = read-out: ABC Transporter (ABCC3), ABCC3 (gene 8714); assay: LTEA_HepaRG_ABCC3: Life Technologies and Expression Analysis (LTEA) Assay for ABC Transporter (ABCC3) using HepaRG (AID 2283462)
Method in brief: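 Differentiated human HepaRG cells exposed 48 h in serum-free induction medium, 0.5% DMSO vehicle, 8-point half-log series to 100 uM in duplicate. ABCC3 mRNA by qRT-PCR, normalised to ACTB, GAPDH, POLR2A; bidirectional fit vs DMSO.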

[14] = read-out: ABC Transporter (ABCB11), ABCB11 (gene 8647); assay: LTEA_HepaRG_ABCB11: Life Technologies and Expression Analysis (LTEA) Assay for ABC Transporter (ABCB11) using HepaRG (AID 2283463)
Method in brief: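 ABCB11 transcript levels quantified by TaqMan qRT-PCR against three housekeeping genes after 48 h chemical exposure of HepaRG cultures. Concentrations up to 100 uM in half-log steps, 0.5% DMSO vehicle; both induction and suppression scored.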

[15] = read-out: ABC Transporter (ABCC2), ABCC2 (gene 1244); assay: LTEA_HepaRG_ABCC2: Life Technologies and Expression Analysis (LTEA) Assay for ABC Transporter (ABCC2) using HepaRG (AID 2283464)
Method in brief: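 Differentiated HepaRG cells in serum-free induction medium exposed 48 h to eight half-log concentrations up to 100 uM, 0.5% DMSO, in duplicate. ABCC2 mRNA measured by qRT-PCR (TaqMan, Fluidigm), normalized to ACTB, GAPDH and POLR2A. Fitted in both directions against DMSO.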

[16] = read-out: Broad substrate specificity ATP-binding cassette transporter ABCG2 (Homo sapiens) (UniProt Q9UNQ0); assay: LTEA_HepaRG_ABCG2: Life Technologies and Expression Analysis (LTEA) Assay for ABC Transporter (ABCG2) using HepaRG (AID 2283465)
Method in brief: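 ABCG2 transcript was quantified by TaqMan qRT-PCR against three housekeeping genes in HepaRG cells. Cells were treated in duplicate for 48 h across an 8-point half-log series up to 100 uM, with 0.5% DMSO vehicle. Gain or loss versus DMSO was fit.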

[17] = read-out: ATP-citrate lyase (ACLY), ACLY (gene 47); assay: LTEA_HepaRG_ACLY: Life Technologies and Expression Analysis (LTEA) Assay for ATP-citrate lyase (ACLY) using HepaRG (AID 2283466)
Method in brief: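 ACLY mRNA quantified by qRT-PCR on Fluidigm arrays against three housekeeping genes, after 48 h chemical treatment of HepaRG cells (top concentration 100 uM, half-log steps, 0.5% DMSO vehicle). Up- or down-regulation fitted relative to DMSO.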

[18] = read-out: Peroxisomal acyl-coenzyme A oxidase 1 (ACOX1) gene, ACOX1 (gene 51); assay: LTEA_HepaRG_ACOX1: Life Technologies and Expression Analysis (LTEA) Assay for Peroxisomal acyl-coenzyme A oxidase 1 (ACOX1) gene using HepaRG (AID 2283467)
Method in brief: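 ACOX1 transcript levels were quantified by TaqMan qRT-PCR against three housekeeping genes after 48 h chemical exposure of differentiated human HepaRG cells. Exposure used eight half-log steps topping at 100 uM, 0.5% DMSO vehicle, in duplicate. Bidirectional curve fits were made relative to DMSO.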

[19] = read-out: catalase (CAT), CAT (gene 847); assay: LTEA_HepaRG_CAT: Life Technologies and Expression Analysis (LTEA) Assay for catalase (CAT) using HepaRG (AID 2283452)
Method in brief: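 Expression of CAT was quantified by TaqMan qRT-PCR with ACTB/GAPDH/POLR2A normalization after 48 h chemical exposure of HepaRG. Eight-point half-log series, top 100 uM, in 0.5% DMSO; gain or loss fitted against vehicle.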

Measured: AC50

Chain of Broad substrate specificity ATP-binding cassette transporter ABCG2 (Homo sapiens) (Q9UNQ0 whole entry, looked up): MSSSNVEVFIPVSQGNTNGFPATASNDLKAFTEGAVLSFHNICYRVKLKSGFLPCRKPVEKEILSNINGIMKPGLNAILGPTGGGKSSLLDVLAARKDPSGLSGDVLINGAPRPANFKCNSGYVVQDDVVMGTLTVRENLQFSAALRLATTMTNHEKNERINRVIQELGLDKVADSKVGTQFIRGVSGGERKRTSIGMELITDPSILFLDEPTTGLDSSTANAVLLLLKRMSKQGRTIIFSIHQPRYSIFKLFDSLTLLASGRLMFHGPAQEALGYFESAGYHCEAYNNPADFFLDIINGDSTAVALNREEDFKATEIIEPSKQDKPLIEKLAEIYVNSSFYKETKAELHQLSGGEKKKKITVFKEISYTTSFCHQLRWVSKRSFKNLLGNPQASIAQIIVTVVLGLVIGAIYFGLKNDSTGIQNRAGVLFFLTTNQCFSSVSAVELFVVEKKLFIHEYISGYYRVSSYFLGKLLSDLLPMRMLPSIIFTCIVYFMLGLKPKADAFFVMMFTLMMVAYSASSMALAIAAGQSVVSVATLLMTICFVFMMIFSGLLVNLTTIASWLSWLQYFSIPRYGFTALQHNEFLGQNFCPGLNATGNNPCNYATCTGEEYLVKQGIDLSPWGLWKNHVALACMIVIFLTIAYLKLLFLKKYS
Chain of Fatty acid synthase (Homo sapiens) (P49327 whole entry, looked up): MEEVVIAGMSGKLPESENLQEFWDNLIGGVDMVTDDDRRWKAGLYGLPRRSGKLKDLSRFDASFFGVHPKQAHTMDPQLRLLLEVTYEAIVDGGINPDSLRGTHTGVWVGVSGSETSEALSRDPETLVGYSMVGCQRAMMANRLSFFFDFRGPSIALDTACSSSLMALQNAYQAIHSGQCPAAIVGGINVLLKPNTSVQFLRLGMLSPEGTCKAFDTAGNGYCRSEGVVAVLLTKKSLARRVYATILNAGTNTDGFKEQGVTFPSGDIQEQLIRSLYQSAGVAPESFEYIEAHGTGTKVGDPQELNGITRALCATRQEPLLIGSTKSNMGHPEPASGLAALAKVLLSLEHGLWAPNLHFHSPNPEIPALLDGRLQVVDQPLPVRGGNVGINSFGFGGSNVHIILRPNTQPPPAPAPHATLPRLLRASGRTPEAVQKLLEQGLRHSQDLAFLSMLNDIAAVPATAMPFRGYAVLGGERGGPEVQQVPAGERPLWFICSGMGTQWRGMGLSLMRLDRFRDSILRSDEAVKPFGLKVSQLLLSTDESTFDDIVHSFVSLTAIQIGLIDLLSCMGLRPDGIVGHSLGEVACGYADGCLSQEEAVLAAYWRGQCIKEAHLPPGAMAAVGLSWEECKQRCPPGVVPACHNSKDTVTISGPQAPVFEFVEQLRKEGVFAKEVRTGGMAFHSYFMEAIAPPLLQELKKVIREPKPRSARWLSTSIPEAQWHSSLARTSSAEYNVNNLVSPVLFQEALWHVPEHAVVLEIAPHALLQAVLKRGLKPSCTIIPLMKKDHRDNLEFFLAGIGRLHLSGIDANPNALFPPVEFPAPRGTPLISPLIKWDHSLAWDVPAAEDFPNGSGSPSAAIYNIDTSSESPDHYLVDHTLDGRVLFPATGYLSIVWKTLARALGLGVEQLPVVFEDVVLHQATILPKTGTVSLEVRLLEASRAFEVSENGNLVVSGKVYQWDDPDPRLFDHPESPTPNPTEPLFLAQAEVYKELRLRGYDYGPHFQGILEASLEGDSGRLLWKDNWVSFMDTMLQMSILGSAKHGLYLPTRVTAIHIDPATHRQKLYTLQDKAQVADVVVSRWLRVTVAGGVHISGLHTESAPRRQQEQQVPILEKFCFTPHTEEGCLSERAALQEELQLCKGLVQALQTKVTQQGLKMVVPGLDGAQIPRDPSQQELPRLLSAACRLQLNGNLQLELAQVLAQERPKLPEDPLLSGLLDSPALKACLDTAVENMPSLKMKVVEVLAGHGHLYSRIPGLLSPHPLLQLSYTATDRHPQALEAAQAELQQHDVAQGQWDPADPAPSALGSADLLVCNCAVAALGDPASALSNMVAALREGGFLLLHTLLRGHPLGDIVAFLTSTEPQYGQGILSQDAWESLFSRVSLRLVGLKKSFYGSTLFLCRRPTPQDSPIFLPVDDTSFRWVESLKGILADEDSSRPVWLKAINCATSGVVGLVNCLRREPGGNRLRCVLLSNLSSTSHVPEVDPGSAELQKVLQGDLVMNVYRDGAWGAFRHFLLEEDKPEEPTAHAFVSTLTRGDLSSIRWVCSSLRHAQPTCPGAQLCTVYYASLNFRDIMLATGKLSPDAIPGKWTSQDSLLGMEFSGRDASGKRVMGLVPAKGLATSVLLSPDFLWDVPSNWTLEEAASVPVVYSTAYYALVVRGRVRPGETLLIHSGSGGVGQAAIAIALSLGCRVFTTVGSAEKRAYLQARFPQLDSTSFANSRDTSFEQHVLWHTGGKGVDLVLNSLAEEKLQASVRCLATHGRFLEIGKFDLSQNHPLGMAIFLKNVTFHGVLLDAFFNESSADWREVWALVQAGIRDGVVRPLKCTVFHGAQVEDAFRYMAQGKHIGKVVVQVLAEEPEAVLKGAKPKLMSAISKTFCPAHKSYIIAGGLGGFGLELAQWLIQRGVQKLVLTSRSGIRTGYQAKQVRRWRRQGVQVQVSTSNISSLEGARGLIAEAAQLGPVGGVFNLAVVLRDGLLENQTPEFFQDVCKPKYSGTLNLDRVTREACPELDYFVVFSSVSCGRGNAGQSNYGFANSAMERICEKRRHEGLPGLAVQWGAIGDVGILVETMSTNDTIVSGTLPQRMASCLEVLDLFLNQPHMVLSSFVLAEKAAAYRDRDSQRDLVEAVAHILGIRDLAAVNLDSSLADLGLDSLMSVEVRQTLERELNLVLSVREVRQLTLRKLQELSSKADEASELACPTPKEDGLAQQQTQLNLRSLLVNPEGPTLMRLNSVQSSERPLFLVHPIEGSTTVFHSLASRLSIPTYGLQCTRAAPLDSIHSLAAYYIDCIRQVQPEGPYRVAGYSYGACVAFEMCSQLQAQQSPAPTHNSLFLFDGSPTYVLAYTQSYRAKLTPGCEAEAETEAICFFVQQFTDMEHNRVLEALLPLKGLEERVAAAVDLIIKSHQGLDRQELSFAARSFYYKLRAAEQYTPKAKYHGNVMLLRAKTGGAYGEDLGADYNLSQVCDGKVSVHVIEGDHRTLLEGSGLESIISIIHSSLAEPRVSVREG

Cc1oc(-c2ccccc2)nc1CCOc1cccc2c1ccn2CCC(=O)O
active: [1] 11.9 µM | [3] 71.2 µM | [4] 50 µM | [5] 76.7 µM | [7] 10.7 µM | [8] 85.6 µM | [9] 75.2 µM | [11] 81.3 µM | [12] 75.8 µM | [14] 93.7 µM | [16] 40.2 µM | [17] 38.7 µM | [18] 0.106 µM
inactive: [2] | [6] | [10] | [13] | [15]

CC(=O)Oc1ccccc1C(=O)O
inactive: [1] | [2] | [3] | [4] | [5] | [7] | [8] | [9] | [10] | [11] | [12] | [13] | [14] | [15] | [16] | [17] | [18]
active: [6] 50 µM

Cc1ccccc1Cl
inactive: [1] | [2] | [3] | [4] | [19] | [5] | [8] | [9] | [10] | [11] | [12] | [13] | [14] | [15] | [16] | [17] | [18]
active: [6] 50 µM

CCCCCCCCCCO
inactive: [1] | [2] | [3] | [4] | [5] | [6] | [7] | [8] | [9] | [10] | [11] | [12] | [13] | [14] | [15] | [16] | [17] | [18]

Clc1cc(Cl)c(Cl)cc1Cl
active: [6] 50 µM
inactive: [1] | [2] | [3] | [4] | [5] | [7] | [8] | [9] | [10] | [11] | [12] | [13] | [14] | [15] | [16] | [17] | [18]

CCCCCC(=O)O
inactive: [1] | [2] | [3] | [4] | [19] | [5] | [8] | [9] | [10] | [11] | [12] | [13] | [14] | [15] | [16] | [17] | [18]
active: [6] 70 µM

COC(=O)c1ccc(O)cc1
inactive: [1] | [2] | [3] | [4] | [5] | [6] | [7] | [8] | [9] | [10] | [11] | [12] | [13] | [14] | [15] | [16] | [17] | [18]
